A selection: hits, their analogues and other compounds. The true share with any hit is near 2.6%.
Cruzain inh noDet: inhibitors of Trypanosoma cruzi cruzain without detergent. purified cruzain, Z-FR-AMC fluorescence, no detergent. Potency, µM, hits mostly inhibitors. 2.3% of 200,000 active. AID 1476; note: nearly all actives have a fitted effect of over 40% in size
Target sequence (P25779 123-467 limits assumed): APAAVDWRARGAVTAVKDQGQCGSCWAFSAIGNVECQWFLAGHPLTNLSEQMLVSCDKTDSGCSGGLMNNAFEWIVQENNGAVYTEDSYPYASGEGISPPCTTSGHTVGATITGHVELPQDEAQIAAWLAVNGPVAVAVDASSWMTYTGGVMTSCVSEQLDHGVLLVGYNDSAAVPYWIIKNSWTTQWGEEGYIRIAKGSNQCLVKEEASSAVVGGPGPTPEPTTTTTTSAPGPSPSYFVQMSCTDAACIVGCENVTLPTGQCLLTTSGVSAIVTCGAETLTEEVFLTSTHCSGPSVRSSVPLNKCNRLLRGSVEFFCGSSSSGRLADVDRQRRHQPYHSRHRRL
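Purified cruzain at 1.5 nM, pre-incubated 15 min with compound at room temperature in 100 mM sodium acetate pH 5.5, 5 mM DTT, 0.00005% Triton X-100. Reaction started with 2 uM Z-FR-AMC; AMC fluorescence increase over 60 s gives rate.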
Cruzain inh Det: blocks cruzain activity in presence of Triton detergent. 0.43% of 200,000 active. P25779. Potency, µM, actives largely listed as inhibitors. purified cruzain, Z-FR-AMC fluorescence, 0.01% Triton; note: nearly all actives have a fitted effect of over 40% in size
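Z-FR-AMC hydrolysis (2 uM substrate) by cruzain (1.5 nM) monitored kinetically at ex 360/em 450 nm after 15 min room-temperature compound exposure; 0.01% Triton X-100, pH 5.5, 5 mM DTT.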
Hits are given with their value; i = inactive; ? = inconclusive. Calls come from the whole dose curve; as a rule, active = well fitted curve in the direction sought with a large enough effect; inconclusive = small, poorly fitted or top-dose-only effect, or another doubt; inactive = no such curve, though single readings can be large; an effect the other way counts as inactive or inconclusive.

SMILES	Cruzain inh noDet	Cruzain inh Det
Cc1ccccc1CSc1nnc2[nH]c(=O)cc(C)n12	i	i
COc1ccc(Nc2nc(N)nc(CSc3nc4cc(OC)ccc4s3)n2)cc1	?	i
CCOc1ccccc1N(C)C(=O)Cn1cnc2sc(C)c(S(=O)(=O)N3CCC(C)CC3)c2c1=O	i	i
Cc1cc(-c2csc(NC(=O)c3ccc(C#N)cc3)n2)c(C)n1Cc1ccccc1	10µM	i
O=C(Nc1ccc(F)cc1F)c1ccc2c(O)c(S(=O)(=O)c3ccc(Cl)cc3)c(=O)[nH]c2c1	i	i
CC1=C(CC(=O)c2ccc(Cl)cc2)C(=O)c2ccccc2C1=O	i	i
COc1ccc(C(=O)N2CCC(C(=O)Nc3ccccc3Cl)CC2)cc1	i	i
Cc1ccc(C(=O)c2cn(CC(=O)NC3CCCCC3)c3nc(C)ccc3c2=O)cc1	i	i
CS(=O)(=O)c1ccc2nc(NC(=O)c3cccc(NS(=O)(=O)c4ccc(F)c(F)c4)c3)sc2c1	i	i
COc1ccc(C2c3c(n(C)c4ccccc34)C(=O)N2CC(=O)Nc2cccc(Cl)c2)cc1 (stereo not drawn)	?	i
COc1ccc(C(=O)c2sc3nc(-c4ccccc4)ccc3c2N)cc1	?	i
CCCNC(=O)CCNS(=O)(=O)c1ccc2c(c1)c(=O)n(C)c(=O)n2C	i	i
O=C(/C=C/c1ccc(F)cc1)Nc1nc2ccccc2[nH]1	10µM	i
Cc1ccc(S(=O)(=O)Oc2ccccc2/C=N/NC(=O)c2nn(C)cc2[N+](=O)[O-])cc1	i	i
COc1ccc2c(c1)C(=O)[C@H](OC(=O)Nc1ccc(C)c(Br)c1)[C@@H](c1ccc(OC)c(Br)c1)O2	?	i
Cc1ccc2nc(-c3ccc(Cl)c(NC(=O)c4ccc5c(c4)OCCO5)c3)oc2c1	i	i
CC(C)=CCOc1ccc(/C=C/C(=O)c2ccc(OCC=C(C)C)cc2OCC(=O)O)cc1	?	20µM
Cc1noc(C)c1-c1ccc2ncnc(NCc3ccccc3)c2c1	i	i
CCOC(=O)c1cccc(NC(=O)Cn2nc3c(cc2=O)CCCC3)c1	i	i
Cc1ccc2nc(NC(=O)c3ccc(S(=O)(=O)N4CCC(C)CC4)cc3)sc2c1	i	i
O=c1oc2cc(OCc3ccc([N+](=O)[O-])cc3)ccc2c2c1CCCC2	13µM	i
Cc1ccccc1NC(=O)CC1NCCNC1=O (stereo not drawn)	i	i
COc1ccc(C(=O)Nc2cc(C)c(O)c(-c3nc4ccccc4s3)c2)cc1OC	i	i
Cc1cc2cc(CN(Cc3cccs3)C(c3nnnn3C(C)(C)C)C(C)C)c3nnnn3c2cc1C (stereo not drawn)	7.94µM	i
Cc1cccc(-n2c(=O)c3c(c4cc(C)ccc4n3C)n(C)c2=O)c1	i	i
SMILES	Cruzain inh noDet	Cruzain inh Det
Cc1ccccc1NCC(=O)N/N=C/c1c(C)c(C(=O)c2ccc(Cl)cc2)n2ccccc12	7.9µM	i
CC(C)(C)C(=O)Oc1cc(N)n(S(=O)(=O)c2ccc(F)cc2)n1	i	i
CC(C)CC(C(=O)Nc1oc(-c2ccccc2)c(-c2ccccc2)c1C#N)N1C(=O)c2ccccc2C1=O (stereo not drawn)	3.2µM	i
O=C(Nc1ncc(Cc2ccccc2Cl)s1)c1ccc(-c2cccc([N+](=O)[O-])c2)o1	6.3µM	i
O=C1C2CC=CCC2C(=O)N1c1nc2n(n1)C(c1ccccc1)CC(c1ccccc1)N2 (stereo not drawn)	?	i
O=C(NCCCO)Nc1ccc2nc(-c3ccco3)c(-c3ccco3)nc2c1	7.9µM	13µM
Cc1ccc(S(=O)(=O)N(C)c2ccc(OCC(=O)Nc3nc4ccccc4s3)cc2)cc1	?	i
CC(C)c1ccc(NC(=O)CSc2nc(=O)n(Cc3cccnc3)c3c2CCC3)cc1	?	i
COc1ccc(/C=N/NC(=O)c2cccc(Br)c2)cc1Cn1cc(Cl)cn1	?	i
O=C(CSc1nc2ccccc2[nH]1)Nc1ccc(F)c(F)c1	25µM	i
CCc1ccccc1NC(=O)c1cnc2sc(N3CCCC3)nn2c1=O	i	i
COc1cc(/C=C(\C#N)c2nc3ccccc3[nH]2)ccc1OC(=O)c1ccco1	i	i
Cc1cccc(-c2nc(SCCCOc3cc(C)c(Cl)c(C)c3)n3[nH]c(=O)cc3n2)c1	i	i
CC1=C(C(=O)Nc2ccccc2)C(c2ccccc2C)n2ncc(C(=O)Nc3ccccc3)c2N1 (stereo not drawn)	i	i
CCOc1ccc(NC(=O)Cn2c(=O)c(CNc3ccccc3)cc3cc4c(cc32)OCCO4)cc1	i	i
O=c1c2ccccc2nnn1CSc1nnc(-c2cccs2)n1Cc1ccccc1	i	i
COc1ccc(CNC(=O)c2cnn(-c3ccc(C)cc3)c2C2CCN(C(=O)OC(C)(C)C)CC2)cc1	i	i
CN(C)c1ccc(Sc2nnc(NC(=O)Nc3ccc(Cl)cc3Cl)s2)cc1	10µM	i
COc1ccc(Cl)cc1Nc1cc(C)nc2nc(-c3ccccc3C)nn12	i	i
O=C(NC(=S)NNS(=O)(=O)c1ccccc1)c1ccccc1[N+](=O)[O-]	i	i
COc1cc2c(cc1NC(=O)CN1CCN(S(=O)(=O)c3ccccc3F)CC1)oc1ccccc12	25.1µM	i
S=C(Nc1ccccc1)Nc1nc2ccccc2n1CCOc1ccc(Cl)cc1	10µM	i
C(=N\Nc1nc2ccccc2[nH]1)/c1cccs1	?	i
COc1cc2c(cc1NC(=O)CSc1nc3cc(Cl)ccc3s1)oc1ccccc12	7.94µM	i
Cc1cc(Oc2nc3c(C)cccn3c(=O)c2/C=C(\C#N)S(=O)(=O)c2ccc(Cl)cc2)ccc1Cl	12.6µM	i
SMILES	Cruzain inh noDet	Cruzain inh Det
Cc1cccc(NC(=O)CNc2cc(C)ccc2C)c1	20µM	i
CCOC(=O)c1ccc(N2CCN(c3cc(C)ccc3C)CC2)c(NC(=O)Nc2ccccc2)c1	7.9µM	i
Cc1noc(C(=O)Nc2ccc3c(c2)OCO3)c1Cl	i	i
Cn1c(=O)c(C(=O)COC(=O)c2cc(-c3ccccc3)nc3ccccc23)c(N)n(Cc2ccccc2)c1=O	10µM	i
Oc1ccc(N=C/C=C/c2ccc(Br)cc2)cc1-c1nc2ccccc2s1	31.6µM	i
COc1ccc(CNc2nc3c(S(=O)(=O)c4ccccc4)nnn3c3ccc(Cl)cc23)cc1	i	i
O=C(CSc1ccccc1)N1CCc2c([nH]c3ccccc23)C1c1ccc(F)cc1 (stereo not drawn)	?	i
O=C(Nc1cccc(Cl)c1Cl)C1CC(=O)N(c2ccc(Br)cc2)C1 (stereo not drawn)	25µM	i
CCCCNC(=O)c1cc2c(=O)n3cccc(C)c3nc2n(Cc2ccccc2)c1=N	?	28µM
Cc1ccc(-c2csc(NC(=S)NC(=O)c3cc4ccccc4o3)n2)cc1	6.3µM	i
CCC(=O)N1CCc2cc(Br)cc(S(=O)(=O)CCC(=O)Nc3cccc(Cl)c3)c21	i	i
COC(=O)c1c(NC(=O)c2nc(SC)ncc2Cl)sc2c1CCCC2	i	i
Cc1ccc(C(=O)NCCc2nc3ccccc3[nH]2)cc1[N+](=O)[O-]	i	4.5µM
Nc1ccc(C2=Nc3cccc4cccc(c34)N2)cc1	3.2µM	i

Screening results deposited in PubChem by National Center for Advancing Translational Sciences (NCATS).
